About 83,000 compounds went through this panel and 20% of them were active in at least one assay; those are over-represented in the sample as a whole.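 Percent growth is the endpoint: 0 to 100 indicates growth inhibition (40 means 60% inhibition), 0 means no net growth, and negative values indicate cell death.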 Values without a mark were called inactive. Active and inactive are the calls of the source.

For the test, the system named is MOLT-4 leukemia. The experiment in a line: NCI-60 one-dose screen, 48 h (100 = growth as untreated, 0 = no growth, -100 = all killed). The settings on record: 10 µM unless noted. The protocol:
Growth inhibition of the MOLT-4 human tumor cell line is measured as a screen for anti-cancer activity. Cells are grown in 96 well plates and exposed to the test compound for 48 hours. Compounds are tested at a single concentration, which is 10^-5 M for most compounds. The reported endpoint is percent growth (GI% or GIPRCNT), where numbers from 0 - 100% represent growth inhibition, and numbers from -100% - 0 represent cell death. For example, a value of 40 represents 60% growth inhibition. A value of 0 means no net growth occurred over the course of the experiment. A value of -40 indicates 40% of cells at the beginning of the experiment died by the end of the experiment. A value of -100 means all cells are dead at the end of the experiment.
NCI-60 Human Tumor Cell Lines Screen was performed using the standard one-dose NCI protocol, which is described in more detail at https://dtp.cancer.gov/discovery_development/nci-60/default.htm.
Compounds with GIPRCNT values below 10 were considered active. Activity score was based on GIPRCNT using the following formula: […]
Score is 0 for GIPRCNT values of 100 or above, 50 for GIPRCNT values of 0, and 100 for GIPRCNT values of -100.
For the compound `COc1ccccc1CNCCCCCCCCCCCCN1C(=O)c2ccc3c4c(ccc(c24)C1=O)C(=O)N(CCCCCCCCCCCCNCc1ccccc1OC)C3=O`, the growth was 64.6%.
Take `CC(C)(C)[Si](C)(C)OC1[C@@H](CNC(=O)NC(=O)CCl)O[C@@H](n2cnc3c(N)ncnc32)[C@H]1O[Si](C)(C)C(C)(C)C` (stereo not given in full): the growth was -53.5% (active).
Turning to `CCCN1CCN(c2ccc3nc(-c4ccc5nc(-c6ccc(C(F)(F)F)cc6)[nH]c5c4)[nH]c3c2)CC1`, the growth was -38.6% (active).
In the case of `O=C(CC(O)c1ccccc1)Nc1ccccn1` (stereo not given), the growth is 79%.
Next, `CCCCCCCCCCCC(=O)[O][Sn]([CH2]CCC)([CH2]CCC)[CH2]CCC`: -27% (active); `NC(=O)c1cc(I)ccc1NC(=O)COc1ccccc1`: 4.74% (active).
Regarding `CCCCCCCC/C=C\CCCCCCCCOc1cccc(CC(=O)NCC[N+]2(C)CCCCC2)c1`, the growth was 57%.
As for `COc1cc(/C=C/C(=O)C(=Cc2ccc(F)c(F)c2)C(=O)/C=C/c2ccc(O)c(OC)c2)ccc1O`, the figure is 12.2%; as for `CC(=O)N(CC(O)CO)c1c(I)c(C(=O)NCCO)c(I)c(C(=O)NCC(O)CO)c1I` (stereo not given), 84.3%.
Next, `CC1=C(C/C=C(\C)CCC[C@H](C)CCC[C@H](C)CCCC(C)C)C(=O)c2ccccc2C1=O`: 101%; `O=C1/C(=C/c2ccc(F)cc2)CN(Cc2cn(CCNc3ccnc4cc(Cl)ccc34)nn2)C/C1=C\c1ccc(F)cc1`: -18.4% (active).
For the compound `COc1ccc(-c2nc3sc(C)nn3c2-c2nc3cc(C)c(C)cc3[nH]2)cc1`, the growth is 78.1%.
Next, `CCC(=O)Nc1nnc(Cc2ccc(OC)c(OC)c2)s1`: 48.9%; `Cc1ccc(N=c2nc3sc4c(C)ccc(C)c4n3c(N)c2C#N)cc1`: 93.6%.
As for `O=C(Nc1ccc(F)cc1)c1ccc(C(=O)Nc2ccc(F)cc2)cc1`, the figure is 94.4%; as for `O=C(COc1ccc(/C=C2\CSc3ccccc3C2=O)cc1)c1ccc(Cl)cc1`, 82.1%.
On to `CCCCC1COc2cccc3c(SCC(=O)N(C)c4cccc5ccccc45)cc[n+]1c23` (stereo not given), for which the growth is 102%.
Next, `COC(=O)c1cc(-c2ccc(C)cc2)n(C(=O)CSc2nc3sc(C(N)=O)c(C)c3c(=O)n2Cc2ccccc2)n1`: 95.1%.
As for `Cc1cc(NS(=O)(=O)c2ccc(NC(=O)COc3ccc(-c4cc5ccccc5[nH]4)cc3)cc2)no1`, the figure is -2.31% (active).
`Nc1c(Br)cc(Br)cc1-c1n[nH]c(=O)[nH]c1=O`: the growth was 65.8%.
With `COc1cc2oc(-c3ccc(O)cc3)cc(=O)c2c(O)c1I`, the growth was 111%.
Take `c1ccc(-c2n(Cc3ccc4ccccc4n3)c3ccccc3[n+]2Cc2ccc3ccccc3n2)cc1`: the growth is -16.9% (active).
Consider `Cc1ccccc1-c1cc(-c2ccc(Br)s2)[nH]c(=O)c1C#N`, for which the growth was 92.7%.
In the case of `COc1ccc(CSc2nc3cc(OC)c(OC)cc3c(=O)n2-c2ccc(Cl)cc2)cc1`, the growth is 101%.
Take `COc1cc(NC(=O)COc2ccccc2)c(C(N)=O)cc1OC`: the growth is 26.9%.
On to `O=C(c1ccccc1)C(Br)C(Br)c1cccc([N+](=O)[O-])c1` (stereo not given), for which the growth was 3.67% (active).
Next, `O=C(O)CCN1CCN(c2cccc(Cl)c2)CC1`: 91.3%; `O=C1CC2c3cc(-c4cc5ccccc5o4)ccc3CCN2C(=O)N1c1ccccc1` (stereo not given): 64.1%; `CCCCCCCCCCCCSC1=CC(=O)C=CC1=O`: -0.985% (active).
Regarding `COc1cccc(C2C3=C(COC3=O)N(CCO)c3cc4c(cc32)CCC4)c1` (stereo not given), the growth was 24.3%.
For the compound `O=C(COc1cccc(/C=C2\COc3ccccc3C2=O)c1)c1ccccc1`, the growth is -21.9% (active).
For `NS(=O)(=O)c1ccc(C(=O)N/N=C(\CS(=O)(=O)c2ccccc2)c2cc3cc(Br)ccc3o2)cc1`, the growth is 137%.
In the case of `COCCOC1=C(Cl)C(=O)c2ccccc2C1=O`, the growth was 21.7%.
With `O=C(O)c1ccccc1Oc1cc(-c2ccco2)nc(OCCBr)n1`, the growth is 98.5%.
Turning to `Cc1ccc(-c2nnc(COc3ccc(-c4nnc(N)s4)cc3)o2)cc1`, the growth was 77.6%.
As for `CN1CCN(c2nc(-c3ccncc3)nc3sc4c(c23)CCCCCC4)CC1`, the growth is 50.9%.
Regarding `O=c1[nH]c(=S)[nH]c(=O)n1Cc1cccc2ccccc12`, the growth was 99.7%.
Take `Cc1nc(NC(=O)COc2cccc(/C=C3\COc4ccccc4C3=O)c2)sc1C`: the growth is -36.8% (active).
Consider `NC(=O)c1cc(I)ccc1NC(=O)COc1ccc(Cl)cc1Cl`, for which the growth was 80.5%.
For `COc1ccc(/C=C2\SC(=O)N(CN3CCN(c4cc5c(cc4F)c(=O)c(C(=O)O)cn5C4CC4)CC3)C2=O)cc1`, the growth was 116%.
